Counter-ions that a name gives are not always drawn.
tested on: Neuro-2a; test: neurite formation score, plate-normalized to DMSO control mean 5.04 (score (0-8 scale)); higher = more or longer neurites; settings: 1 µM
Description: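 Neuro-2a mouse neuroblastoma cells in PLL-coated 96-well plates were pre-treated for 1 h in DMEM(+) with each kinase inhibitor at 1 µM, then switched to serum-free DMEM(-) with inhibitor to induce neurite outgrowth and fixed about 2-3 h later. Three blinded observers scored neurite formation from 0 (no neurites) to 8 (long neurites on almost all cells).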

Row | Compound | neurite formation score
1 | O=S(=O)(c1cccc2c(O)nccc12)N1CCCNCC1 [Hydroxyfasudil hydrochloride] | 3.8
2 | N=C(N)NC(=N)NCCc1ccccc1 [Phenformin HCl] | 4.8
3 | C[C@H](Nc1ncnc2nc[nH]c12)c1cc2cccc(Cl)c2c(=O)n1-c1ccccc1 | 2.91
4 | Cc1c(NC(=O)c2ccc(C(C)(C)C)cc2)cccc1-c1cn(C)c(=O)c(Nc2ccc(C(=O)N3CCOCC3)cc2)n1 | 5.57
5 | NC(=O)c1ccc(-c2nc(-c3ccc4c(c3)OCCO4)c(-c3ccccn3)[nH]2)cc1 | 4.36
6 | CC(C)(C)Cn1c(N)nc2ccc(-c3[nH]c(C(C)(C)C)nc3-c3ccc(F)cc3)nc21 | 4.57
7 | C[C@@H](Oc1cc(-c2cnn(C3CCNCC3)c2)cnc1N)c1c(Cl)ccc(F)c1Cl [(R)-Crizotinib] | 4.91
8 | c1nc2c(NC3CCCCC3)nc(Nc3ccc(N4CCOCC4)cc3)nc2[nH]1 [Reversine] | 5.02
9 | CC1=C(C(=O)Nc2cc3cn[nH]c3cc2F)C(c2ccc(C(F)(F)F)cc2)CC(=O)N1 (stereo not given) | 0.236
10 | CC(C)(C)n1nc(Cc2cccc3ccccc23)c2c(N)ncnc21 | 4.63
11 | CNC(=O)c1cc(Oc2ccc(NC(=O)Nc3ccc(Cl)c(C(F)(F)F)c3)cc2)ccn1 [Sorafenib] | 4.24
12 | Cc1ccc(NC(=O)c2cccc(C(C)(C)C#N)c2)cc1Nc1ccc2ncn(C)c(=O)c2c1 | 5.24
13 | Cc1nc2c(-c3cnc(N)nc3)nc(N3CCOCC3)nc2n1C(C)C | 4.02
14 | CCn1c2ccccc2c2cc(Nc3ccnc(NCCCN4CCOCC4)n3)ccc21 | 3.54
15 | O=C(Nc1ccc(OC(F)(F)F)cc1)c1sccc1NCc1ccnc2ccccc12 | 3.91
16 | Cc1ccc(-c2nn(C(C)(C)C)c3ncnc(N)c23)cc1 | 2.9
17 | CCn1c(-c2nonc2N)nc2c(C#CC(C)(C)O)ncc(OC[C@H]3CCCNC3)c21 | 4.02
18 | Cc1cc(C(C)Nc2ccccc2)c2nc(N3CCOCC3)cc(=O)n2c1 (stereo not given) | 4.47
19 | Cc1ncc(CCCN(C)C)cc1Nc1ncc2c(n1)-c1ccc(C(F)(F)F)cc1NC(=S)C2 | 5.29
20 | O=C(Nc1cccc(Nc2ncc(Br)c(NCCc3cnc[nH]3)n2)c1)N1CCCC1 | 3.91

Row | Compound | neurite formation score
21 | COc1ccc(C(=O)Nc2sc3c(c2C(N)=O)CCCC3)cc1OC | 4.57
22 | O=C(c1ccc(Nc2nccc(-c3cc4ccccc4s3)n2)cc1)N1CCC(N2CCCC2)CC1 [IKK-16 (IKK Inhibitor VII)] | 4.54
23 | CO[C@H]1C[C@@H]2CC[C@@H](C)[C@@](O)(O2)C(=O)C(=O)N2CCCC[C@H]2C(=O)O[C@H]([C@H](C)C[C@@H]2CC[C@@H](OP(C)(C)=O)[C@H](OC)C2)CC(=O)[C@H](C)/C=C(\C)[C@@H](O)[C@@H](OC)C(=O)[C@H](C)C[C@H](C)/C=C/C=C/C=C/1C [Ridaforolimus (Deforolimus, MK-8669)] | 4.21
24 | O=C(NOC[C@H](O)CO)c1ccc(F)c(F)c1Nc1ccc(I)cc1F | 4.91
25 | Clc1ccc(Nc2nnc(Cc3ccncc3)c3ccccc23)cc1 [Vatalanib (PTK787) 2HCl] | 3.91
26 | CN1C/C=C/CCOc2cccc(c2)-c2ccnc(n2)Nc2cccc(c2)C1 | 2.8
27 | COc1cc(N2CCC(N(C)C)CC2)ccc1Nc1ncc(Cl)c(Nc2ccccc2P(C)(C)=O)n1 | 4.57
28 | C[C@@H](Oc1ccc2[nH]nc(/C=C/c3cnn(CCO)c3)c2c1)c1c(Cl)cncc1Cl | 1.02
29 | CCN(CC)CCCC(C)Nc1ccnc2cc(Cl)ccc12 (stereo not given) [Chloroquine diphosphate] | 4.96
30 | CCOc1cc2ncc(C#N)c(Nc3ccc(F)c(Cl)c3)c2cc1NC(=O)/C=C/CN(C)C [Pelitinib (EKB-569)] | 3.91
31 | Cn1cc(-c2[nH]c3cc(NC(=O)[C@H](N)C4CCCCC4)cc4c3c2C=NNC4=O)cn1 | 3.63
32 | O=c1cc(-c2ccccc2)oc2c(O)c(O)ccc12 [7,8-Dihydroxyflavone] | 4.21
33 | CC(C)n1nc(-c2cc3cc(O)ccc3[nH]2)c2c(N)ncnc21 | 3.47
34 | COc1cccc(-c2cc(=O)c3ccccc3o2)c1N | 3.57
35 | Cc1cn(-c2cc(NC(=O)c3ccc(C)c(Nc4nccc(-c5cccnc5)n4)c3)cc(C(F)(F)F)c2)cn1 [Nilotinib monohydrochloride monohydrate] | 4.47
36 | Oc1ccc(-c2nc(-c3ccc(F)cc3)c(-c3ccncc3)[nH]2)cc1 | 4.57
37 | COc1c(OCCCN2CCOCC2)ccc2c3n(c(=NC(=O)c4cnc(N)nc4)nc12)CCN3 [BAY 80-6946 (Copanlisib)] | 4.14
38 | O=C1NC(=NCc2cccs2)S/C1=C\c1ccc2ncccc2c1 | 5.63
39 | O=C(Nc1c[nH]nc1-c1nc2ccc(CN3CCOCC3)cc2[nH]1)NC1CC1 | 4.02
40 | Cc1cnc(NC(=O)Nc2cc(Br)c(C)cc2OC[C@@H]2CNCCO2)cn1 | 4.96

From the supplement of paper PMC8047044
